Laboratory results reported in PubChem BioAssay (EPA / NIEHS).
Calls of active or inactive are those of the source. How the source made its calls: active means hit-call score of the fitted dose curve at least 0.9, where 1 is the maximum; inactive means score below 0.9.

test: CCTE_Shafer_MEA_acute_burst_number: CCTE's Neural Acute Assay for Single-Electrode Bursts, Shafer Lab (AID 2284013)
Method: CCTE_Shafer_MEA_acute assay is conducted using Axion Biosystems 48 well microelectrode array (MEA) plates and Maestro recording system. Each well of the MEA plate contains a grid of 16 microelectrodes embedded in the culture surface. Electrically active cells, such as neurons, can be cultured over the electrodes, and electrical activity in these cells can be recorded extracellularly. The spontaneous firing of neurons is captured from each electrode on a microsecond timescale providing both temporally and spatially precise data. […] The CCTE_Shafer_MEA_acute assay uses primary cultures of rat cortical neurons. As these cultures mature over time, neural networks develop functional activity and form cohesive networks in which electrical activity can be highly coordinated. Baseline 40-minute recordings are made on days post-plating 13 or 15, followed by a secondary 40-minute recording after chemical exposure.CCTE_Shafer_MEA_acute_burst_number is a component of the CCTE_Shafer_MEA_acute assay. It measures the total number of single-electrode bursts (temporally-clustered groups of action potential firing) during a recording in a microelectrode array (MEA) using Axion Biosystems Maestro 768 channel amplifier with the AxIS adaptive spike detector. The recordings before and after chemical treatment are used to calculate a percent change in the burst number in each well.Data from the assay component CCTE_Shafer_MEA_acute_burst_number was analyzed into 1 assay endpoint. This assay endpoint, CCTE_Shafer_MEA_acute_burst_number, was analyzed in the negative analysis fitting direction relative to DMSO as the negative control and baseline of activity. Using a type of functional reporter, gain or loss-of-signal activity can be used to understand electrical activity.
Spontaneous activity in the cortical cultures was recorded using an Axion Biosystems Maestro 768 channel amplifier and Axion Integrated Studios (AxIS) v1.8 (or later) software. The amplifier recorded from all channels simultaneously (gain = 1200 x; sampling rate = 12.5 kHz/channel): raw signals were filtered with a Butterworth band-pass filter (300-5000 Hz), which filters out slower local field potentials leaving only fast potentials, i.e., "spikes", arising from extracellular currents associated with action potentials (Pine 2006; Wheeler and Nam 2011). On-line spike detection of filtered signals was conducted with the AxIS adaptive spike detector, using a threshold of 8x the root mean squared (rms) noise on each channel. Any electrodes with rms noise levels greater than 5 uV were grounded (e.g., no data were recorded). Once grounded, an electrode was grounded for the duration of the experiment. All recordings were conducted at 37 C. Wells were deemed usable if on the day of the exposure >/= 10 electrodes were active (defined as >/= 5 spikes/min). On DIV 13 or 15, a minimum of three wells from one cortical culture preparation were treated with each compound (0.03-40 uM). Prior to recording baseline activity, each mwMEA plate was placed in the Maestro at 37 C and allowed to sit for 20 min while firing rates stabilized. Baseline activity (40 min) was recorded before the addition of each compound. An additional 40 min of spontaneous activity was recorded in the presence of each compound. Changes in network parameters relative to baseline were assessed following compound treatment.

Structure (SMILES) | outcome | AC50
Cc1ccc(N)cc1N | inactive | 
[N-]=[N+]=[N-] | inactive | 
COCCOCCO | inactive | 
CCC(C)(C)c1ccc(O)cc1 |  | 0.283 µM (active)
CC(Cl)(Cl)C(=O)O | inactive | 
CCOP(=S)(Oc1ccc([N+](=O)[O-])cc1)c1ccccc1 (stereo unspecified) | inactive | 
CC(C)(C)c1ccccc1OP(=O)(Oc1ccccc1)Oc1ccccc1 |  | 1.23 µM (active)
CCOc1ccc(C(C)(C)COCc2cccc(Oc3ccccc3)c2)cc1 | inactive | 
O=C(O)C1C(C(=O)O)C2(Cl)C(Cl)=C(Cl)C1(Cl)C2(Cl)Cl (stereo unspecified) | inactive | 
c1ccc2c(c1)Nc1ccccc1S2 |  | 3.97 µM (active)
COP(=O)(CCC(=O)NCO)OC | inactive | 
CCC1(c2ccccc2)C(=O)N=C(O)NC1=O (stereo unspecified) | inactive | 
Nc1ccc2ccccc2c1 | inactive | 
ClC1=C(Cl)C2(Cl)C3C(Cl)C(Cl)CC3C1(Cl)C2(Cl)Cl (stereo unspecified) | inactive | 
ClC(Cl)(Cl)c1ccccc1 | inactive | 
CCCCC(CC)COP(=O)(Oc1ccccc1)Oc1ccccc1 (stereo unspecified) | inactive | 
